# Rows were chosen to be rich in hits. Some 3.8% of all compounds tested hit in one or more screens of this group.
# S2 tox: cell viability loss in ATXN counter-screen; 0.49% of 400,000 active; AID 651635; Potency, µM (titrated, usually from 56.7 µM), usual class: cytotoxic; S2 cells (HEK-293 line with an ATXN2-luciferase reporter) viability, CellTiter-Fluor protease fluorescence, 24 h; note: nearly all actives have a fitted effect of over 40% in size
# HT1080NT lethal: kills 2HG-producing HT-1080-NT fibrosarcoma cells; HT-1080-NT fibrosarcoma viability, CellTiter-Glo ATP luminescence, 48 h; Potency, µM (series often up to 46.1 µM), actives largely listed as cytotoxic; 1.6% of 360,000 active; AID 686970;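 note: NT is the 2HG producing partner of a matched IDH1 knockdown line; nearly all actives have a fitted effect of over 55% in size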
#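 HT-1080-NT; 750 cells/well; 5% FBS RPMI; 48 h compound, 37 degrees C; CellTiter-Glo luminescence; curve fitting and curve-class assignment.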
# HepG2 tox: HepG2 cytotoxicity, counter-screen for TGF-b inhibitors | Potency, µM (top dose mostly 46.1 µM), hits mostly cytotoxic | AID 588856 | HepG2 CAGA-GFP viability, ATP luminescence, 18 h | 0.76% of 410,000 active
#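 CellTiter-Glo luminescence gave cytotoxicity after 18 hours at 37 degrees C. The cells were HepG2 CAGA-GFP in 1% FBS DMEM, stimulated with 500 pg/mL TGF-beta after compound addition. %Activity was normalised to no-cell wells (complete cell-killing) and DMSO (no toxicity), and curves were fitted and classified.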
# ATXN2 expr inh: ATXN2 expression inhibition | Potency, µM (top dose mostly 57 µM), most hits filed as inhibitors | 0.72% of 360,000 active | HEK-293 ATXN2-luciferase reporter, luminescence, 24 h; note: nearly all actives have a fitted effect of over 55% in size
#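 qHTS (up to 57 uM final) was run with 24 h compound exposure of reporter cells at 37 °C. Each well was multiplexed: SteadyGlo luminescence measured ATXN2-luciferase expression after a fluorogenic Gly-Phe-AFC viability readout (25 uM final).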
# HT1080 IDH1KD tx: kills HT-1080 cells with IDH1 knockdown. HT-1080 IDH1 knockdown viability, ATP luminescence, 48 h. 2% of 360,000 active. Potency, µM (titrated, usually from 46.1 µM), usual class: cytotoxic. AID 686971
#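 IDH1KD HT-1080 cells, 750/well, RPMI + 5% FBS; compound pinned after 2 h settling; 48 h, 37 °C; CellTiter-Glo luminescence; % activity normalised to DMSO and no-cell wells; curves fitted, classed by r2 and efficacy.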
# TGFb SMAD3 inh: TGF-b pathway inhibition. HepG2 CAGA-GFP TGF-b/SMAD3 reporter, GFP fluorescence, 18 h; TGF-beta stimulated, 500 pg/mL final. Potency, µM (titrated, usually from 46.1 µM), most hits filed as inhibitors. 1.2% of 410,000 active; note: nearly all actives have a fitted effect of over 65% in size
#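 GFP signal (ex488/em500-530) from TGF-beta-stimulated HEPG2 CAGA-GFP cells, 500 pg/mL final, 18 h at 37 degrees C in DMEM plus 1% FBS, normalized to unstimulated and DMSO-stimulated controls.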
# Numbers stand for hits; 0 = inactive; ? = inconclusive; - = no result given; [ ] = another dose, or the depositor's remark. Calls come from the whole dose curve; as a rule, active = well fitted curve in the direction sought with a large enough effect; inconclusive = small, poorly fitted or top-dose-only effect, or another doubt; inactive = no such curve, though single readings can be large; an effect the other way counts as inactive or inconclusive.
SMILES,S2 tox,HT1080NT lethal,HepG2 tox,ATXN2 expr inh,HT1080 IDH1KD tx,TGFb SMAD3 inh
COc1ccc2c(c1)CC/C(=C\Nc1ccc3c(c1)OCO3)C2=O,0,?,0,0,0[9.24 µM],0
O=C(Nc1ccc(N2CCN(C(=O)c3ccccc3)CC2)c(Cl)c1)c1ccc(Br)o1,?,7.1µM,0,?,?,0
Cc1cccc(NC(=O)c2sc3nc(-c4ccccc4)cn3c2C)c1C,-,-,0,-,-,0
COc1ccc(C(c2c(C)[nH]n(-c3ccccc3)c2=O)c2c(C)[nH]n(-c3ccccc3)c2=O)cc1OC,?,0,0,0,0,0
Cc1ccc(CSc2nc3c(cc2C#N)CCC3)cc1,0,0,0,0,0,0
CCCCc1c(-c2ccc(OC)c(OC)c2)ncn1CCc1ccccc1OC,-,15µM,-,?,12µM,-
N#C[C@H]1C[C@H]2C[C@@H]2N1C(=O)[C@@H](N)C12CC3CC(CC(O)(C3)C1)C2,0,-,-,?,-,-
CCn1cc([N+](=O)[O-])c(C(=O)N2N=C(c3ccc(Cl)c(Cl)c3)CC2c2ccccc2O)n1 (stereo unspecified),-,23µM,0,?,?,11µM
CCC(=O)Nc1ccc(C(=O)Cn2ncc(Cl)c(Cl)c2=O)cc1,25µM,0,0,-,?,?
COc1cccc(-n2c(SC)nnc2C2CCN(CCC(C)c3ccc(C)o3)CC2)c1 (stereo unspecified),0,-,-,-,-,-
CCCCN(CC)S(=O)(=O)c1ccc(C(=O)Nc2nnc(-c3cccs3)o2)cc1,?,?,0,?,8.2µM,0
c1ccc(N2CCN(c3ncnc4scc(-c5cccs5)c34)CC2)cc1,0,0,0,0,0,0
Cc1cc2c(c(C)c1Cl)C(c1ccc3c(c1)OCO3)CC(O)(c1ccccc1)O2 (stereo unspecified),-,-,18µM,-,-,20µM
Cc1ccc(C(N)=O)cc1Nc1nccc(-c2cn(C(C)C)c3cnccc23)n1,-,-,-,12µM,-,-
CCOc1ccc(N)c(SSc2cc(OCC)ccc2N)c1,1µM,?,10µM,-,?,6.31µM
Cn1c(N)c(C#N)c2c(c1=S)CSC(C)(C)C2,0,0,0,0,0,0
O=C(Nc1nccs1)[C@@H]1CC=C[C@@H]2CCN(C3CCCCC3)C(=O)[C@@H]21,-,-,0,-,-,?
CCOc1ccc(NC2=CC(=O)C(=O)c3ccccc32)cc1,?,?,0,0,?,4.47µM
CN1CCN(CC(=O)Nc2nc(-c3c[nH]c4ccccc34)cs2)CC1,?,?,0,0,21µM,0
COc1ccc(Nc2cc(C(=O)NCCCN3CCN(c4ccccc4F)CC3)c3ccccc3n2)c(OC)c1,-,-,0,-,-,11µM
COc1ccc(C2=NN(C(=O)/C=C/c3ccccc3)C(c3ccccc3)C2)c(OC(C)=O)c1 (stereo unspecified),0,0,0,0,?,0
NCc1ccccc1CC(=O)N[C@@H]1C(=O)N2C(C(=O)O)=C(CSc3nnnn3CC(=O)O)CS[C@H]12,0,-,-,-,-,-
Oc1ccc(Cl)cc1Nc1nc(NCC2CCCO2)c2ccccc2n1 (stereo unspecified),?,-,0,0,-,?
Cc1ccc(-n2nc(C)c3c(C)cc(=O)n(CC(=O)NC(C)c4ccccc4)c32)cc1 (stereo unspecified),0,-,0,0,-,0
Cc1ccc(N=N/C(=C\O)C(=O)c2ccncc2)cc1,0,26µM,0,0,16µM,0
Cc1cccc(CC(C)NC(=O)CCc2nnc(-c3ccccc3)o2)n1 (stereo unspecified),0,0,0,-,0,0
COc1ccc(S(=O)(=O)NCc2ccccn2)cc1Br,0,0,0,0,0,0
O=C(NC1CC(=O)N(c2ccccc2)C1)C1CCCCC1 (stereo unspecified),-,-,0,-,-,0
CCc1ccn2cc(-c3cc(-c4ccccc4)no3)nc2c1,?,?,10µM,-,?,?

# Screens (PubChem)
